# Experimental data published in PubChem BioAssay.
# Active and inactive are the calls of the source.
# Key:
# [1] = small molecules captured by biotinylated probe aFSTL3 – biochemical, small-molecule microarray, fluorescence 635/667, stem cell growth factor project, primary screen (AID 1064); settings: higher = more signal;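 also: measures binding of the biotinylated anti-FSTL3 antibody to printed compounds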
# [2] = binders from COS7 lysate, DM2A8 probe, primary screen, torsin A project, cell lysate, small-molecule microarray, fluorescence 635/667 (AID 1065); settings: higher = more signal, COS7 lysate expressing mutant human TOR1A
# [3] = small molecules captured by biotinylated probe aFGF2 – biochemical, small-molecule microarray, fluorescence 635/667, stem cell growth factor project, primary screen (AID 1067); settings: higher = more signal;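 also: measures binding of biotinylated aFGF2 protein to printed compounds on slides; z-score merges feature fluorescence and signal-to-noise across triplicate slides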
# [4] = small molecules captured by biotinylated probe aFGF10 – biochemical, small-molecule microarray, fluorescence 635/667, stem cell growth factor project, primary screen (AID 1071); settings: higher = more signal;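 also: score merges 667 nm spot intensity and signal to noise from triplicate slides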
# [5] = target: Neurogenic locus notch homolog protein 2 (Homo sapiens) (UniProt Q04721); experiment: small molecules binding Notch2 protein – biochemical, small-molecule microarray, 635 nm fluorescence, stem cell growth factors, primary screen (AID 1073); settings: higher = more signal
# [6] = target: Pro-neuregulin-1, membrane-bound isoform (Homo sapiens) (UniProt Q02297); experiment: small molecules binding neuregulin-1 protein – biochemical, small-molecule microarray, fluorescence 635/667, psychiatric disease protein project, primary screen (AID 1075); settings: NRG1 binding, 635 nm fluorescence, higher = more signal;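 also: score combines 667 nm spot fluorescence with signal to noise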
# [7] = system: Neuregulin-1 EGF-like domain; experiment: small molecules binding NRG1 EGF domain – biochemical, small-molecule microarray, 635 nm fluorescence, primary screen (AID 1081); settings: higher = more signal;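 also: binding of the protein to compounds printed on small-molecule microarray slides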
# [8] = FRG1 expression reporter modulators in myotubes – cell-based, C2C12 myotubes, firefly/Renilla luciferase, luminescence, FRG1 inhibition for FSHD, primary screen (AID 1084); settings: FRG1 promoter luciferase, higher = more signal, called active from +8 up or from −8 down
# [9] = small molecules captured by biotinylated probe aFST – biochemical, small-molecule microarray, fluorescence 635/667, stem cell growth factor project, primary screen (AID 1086); settings: higher = more signal;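 also: score merges 667 nm fluorescence with signal-to-noise of each printed compound spot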
# [10] = binders of probe aHhip on microarray, primary screen, stem cell growth factor project, biochemical, small-molecule microarray, fluorescence 635/667 (AID 1087); settings: higher = more signal;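 also: score merges spot fluorescence at 667nm with spot signal to noise ratio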
# [11] = system: PRMT1 (protein arginine N-methyltransferase 1); experiment: small molecules binding arginine methyltransferase PRMT1 – biochemical, small-molecule microarray, 635 nm fluorescence, primary screen (AID 1088); settings: higher = more signal;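 also: binding of Prmt1 protein to compounds spotted on small-molecule microarray slides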
# [12] = growth effects on S. cerevisiae YJM789 – YJM789 clinical isolate, OD600, 24 h, basal, primary screen (AID 1089); settings: higher = more signal, called active from +8 up or from −8 down;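 also: growth of clinical yeast isolate S. cerevisiae YJM 789 seeded 1000 cells per well; test concentration not given here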
# [13] = S. pombe growth modifiers, basal conditions – strain 972, OD600, 24 h, no modulator, primary screen (AID 1090);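 also: basal condition with compound alone and no growth modifier present; test concentration not given here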; settings: S. pombe 972 growth, higher = more signal, called active from +8 up or from −8 down
# [14] = budding yeast growth modifiers under rapamycin – strain BY4716, OD600, 96 h, primary screen (AID 1091); also: test concentration not given here; settings: S. cerevisiae BY4716 + rapamycin, higher = more signal, called active from +8 up or from −8 down
# [15] = target: Torsin-1A-interacting protein 2 (Homo sapiens) (UniProt Q8NFQ8); experiment: small molecules binding lysate-expressed LULL1 – cell lysate, human LULL1 lysate, 635/667 nm fluorescence, primary screen (AID 1092); settings: small-molecule microarray, hLULL1 lysate binding, 635 nm fluorescence; higher = more signal;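 also: probe is lysate of COS7 cells overexpressing human LULL1; score merges per-feature 667 nm fluorescence with signal-to-noise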
# [16] = optical density change of DRC41 E. coli – strain DRC41, OD650, 24 h, E. coli filamentation project, primary screen (AID 1093);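 also: MC1000 strain lacking acrAB efflux and sulA so SOS filamentation is blocked; test concentration not given here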; settings: E. coli DRC41 growth, higher = more signal, called active from +8 up or from −8 down
# [17] = probe aLefty2 binding to arrayed compounds – biochemical, biotinylated probe, 635/667 nm fluorescence, primary screen (AID 1094); settings: small-molecule microarray, higher = more signal;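 also: score merges spot fluorescence near 667 nm with spot signal-to-noise ratio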
# [18] = system: Noggin (protein binding on small-molecule microarray); experiment: small molecules binding Noggin protein – biochemical, 635/667 nm fluorescence, primary screen (AID 1095); settings: 635 nm fluorescence, higher = more signal;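 also: score merges 667 nm feature fluorescence with signal to noise over triplicate slides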
# [19] = target: Neurogenic locus notch homolog protein 3 (Homo sapiens) (UniProt Q9UM47); experiment: small molecules binding NOTCH3 protein – biochemical, 635/667 nm fluorescence, primary screen (AID 1096); settings: small-molecule microarray, 635 nm fluorescence, higher = more signal
# [20] = probe aEGFR binding to arrayed compounds – biochemical, biotinylated probe, 635/667 nm fluorescence, primary screen (AID 1097); settings: small-molecule microarray, higher = more signal;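 also: probe is a biotinylated anti-EGFR antibody binding compounds printed on slides; score combines fluorescence near 667 nm and signal to noise of each spot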
# Chain of Torsin-1A-interacting protein 2 (Homo sapiens) (Q8NFQ8 whole entry, looked up): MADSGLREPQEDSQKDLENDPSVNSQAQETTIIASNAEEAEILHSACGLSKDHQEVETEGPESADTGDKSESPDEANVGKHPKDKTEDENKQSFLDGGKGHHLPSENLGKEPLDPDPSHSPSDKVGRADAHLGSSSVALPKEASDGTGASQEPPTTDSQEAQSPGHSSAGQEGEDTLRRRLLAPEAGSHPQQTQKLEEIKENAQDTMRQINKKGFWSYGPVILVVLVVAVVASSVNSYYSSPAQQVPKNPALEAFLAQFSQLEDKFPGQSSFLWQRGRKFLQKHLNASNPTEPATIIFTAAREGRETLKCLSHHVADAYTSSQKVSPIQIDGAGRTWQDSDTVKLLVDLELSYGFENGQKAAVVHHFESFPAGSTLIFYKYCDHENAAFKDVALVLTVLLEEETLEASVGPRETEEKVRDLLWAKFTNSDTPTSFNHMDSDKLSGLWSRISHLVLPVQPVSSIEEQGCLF
# Chain of Neurogenic locus notch homolog protein 3 (Homo sapiens) (Q9UM47 whole entry, looked up): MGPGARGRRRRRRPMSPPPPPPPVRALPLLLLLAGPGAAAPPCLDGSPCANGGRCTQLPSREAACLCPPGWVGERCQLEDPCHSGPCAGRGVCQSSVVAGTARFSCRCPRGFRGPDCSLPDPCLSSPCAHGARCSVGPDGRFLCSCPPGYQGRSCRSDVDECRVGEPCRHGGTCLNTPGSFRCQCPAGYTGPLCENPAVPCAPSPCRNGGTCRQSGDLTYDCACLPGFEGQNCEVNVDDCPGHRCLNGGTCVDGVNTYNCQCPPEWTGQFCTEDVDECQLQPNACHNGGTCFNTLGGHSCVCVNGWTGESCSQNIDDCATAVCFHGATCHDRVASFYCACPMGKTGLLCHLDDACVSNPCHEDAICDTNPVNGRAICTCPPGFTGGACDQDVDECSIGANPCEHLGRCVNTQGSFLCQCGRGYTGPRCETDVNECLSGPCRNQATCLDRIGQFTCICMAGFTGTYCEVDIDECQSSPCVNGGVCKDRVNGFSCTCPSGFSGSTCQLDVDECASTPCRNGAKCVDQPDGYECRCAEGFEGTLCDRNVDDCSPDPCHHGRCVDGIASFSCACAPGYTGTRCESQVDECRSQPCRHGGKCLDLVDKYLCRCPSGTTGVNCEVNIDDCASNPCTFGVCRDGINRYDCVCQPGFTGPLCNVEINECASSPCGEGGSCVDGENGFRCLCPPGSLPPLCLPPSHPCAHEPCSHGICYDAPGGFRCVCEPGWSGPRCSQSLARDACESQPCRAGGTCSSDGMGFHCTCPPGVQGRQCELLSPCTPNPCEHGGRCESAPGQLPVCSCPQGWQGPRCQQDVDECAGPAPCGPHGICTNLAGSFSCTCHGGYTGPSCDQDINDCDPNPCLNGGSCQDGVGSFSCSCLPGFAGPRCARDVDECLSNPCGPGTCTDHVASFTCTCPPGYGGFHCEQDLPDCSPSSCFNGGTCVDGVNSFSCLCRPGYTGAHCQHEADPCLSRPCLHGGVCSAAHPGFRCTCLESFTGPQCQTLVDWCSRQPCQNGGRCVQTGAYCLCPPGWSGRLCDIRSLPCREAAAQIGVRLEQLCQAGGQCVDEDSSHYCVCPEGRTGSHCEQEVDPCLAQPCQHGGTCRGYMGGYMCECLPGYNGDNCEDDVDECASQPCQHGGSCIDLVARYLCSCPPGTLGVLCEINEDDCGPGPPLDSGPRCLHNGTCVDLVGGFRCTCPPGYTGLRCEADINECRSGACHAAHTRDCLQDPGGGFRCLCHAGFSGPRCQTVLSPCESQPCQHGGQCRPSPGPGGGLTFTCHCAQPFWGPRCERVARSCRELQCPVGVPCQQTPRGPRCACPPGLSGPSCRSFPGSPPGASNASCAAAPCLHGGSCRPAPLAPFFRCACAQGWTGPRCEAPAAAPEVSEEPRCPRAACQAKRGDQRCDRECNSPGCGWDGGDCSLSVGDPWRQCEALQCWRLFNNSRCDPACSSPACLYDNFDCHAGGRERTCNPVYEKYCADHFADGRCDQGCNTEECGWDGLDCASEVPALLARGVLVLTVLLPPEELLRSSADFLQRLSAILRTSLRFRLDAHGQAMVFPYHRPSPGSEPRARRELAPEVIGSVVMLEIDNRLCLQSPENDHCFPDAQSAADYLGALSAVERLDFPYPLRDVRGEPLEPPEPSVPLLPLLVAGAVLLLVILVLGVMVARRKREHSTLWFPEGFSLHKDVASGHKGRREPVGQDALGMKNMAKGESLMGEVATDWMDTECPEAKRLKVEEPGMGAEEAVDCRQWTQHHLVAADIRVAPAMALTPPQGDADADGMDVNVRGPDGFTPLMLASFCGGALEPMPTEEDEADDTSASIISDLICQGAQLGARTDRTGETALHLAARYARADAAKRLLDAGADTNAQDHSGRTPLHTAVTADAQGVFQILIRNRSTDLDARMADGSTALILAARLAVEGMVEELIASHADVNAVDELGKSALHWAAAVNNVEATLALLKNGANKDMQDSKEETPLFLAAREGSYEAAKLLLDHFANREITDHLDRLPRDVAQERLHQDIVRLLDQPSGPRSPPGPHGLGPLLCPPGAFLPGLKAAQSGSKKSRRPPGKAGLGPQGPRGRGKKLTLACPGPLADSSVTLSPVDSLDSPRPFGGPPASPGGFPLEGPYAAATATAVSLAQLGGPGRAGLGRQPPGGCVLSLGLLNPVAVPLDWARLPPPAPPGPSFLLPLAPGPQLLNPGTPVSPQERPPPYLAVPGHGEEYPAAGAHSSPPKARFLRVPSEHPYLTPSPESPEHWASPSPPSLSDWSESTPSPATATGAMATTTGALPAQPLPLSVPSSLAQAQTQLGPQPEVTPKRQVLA
# Chain of Pro-neuregulin-1, membrane-bound isoform (Homo sapiens) (Q02297 whole entry, looked up, the tested form may be a part, canonical isoform): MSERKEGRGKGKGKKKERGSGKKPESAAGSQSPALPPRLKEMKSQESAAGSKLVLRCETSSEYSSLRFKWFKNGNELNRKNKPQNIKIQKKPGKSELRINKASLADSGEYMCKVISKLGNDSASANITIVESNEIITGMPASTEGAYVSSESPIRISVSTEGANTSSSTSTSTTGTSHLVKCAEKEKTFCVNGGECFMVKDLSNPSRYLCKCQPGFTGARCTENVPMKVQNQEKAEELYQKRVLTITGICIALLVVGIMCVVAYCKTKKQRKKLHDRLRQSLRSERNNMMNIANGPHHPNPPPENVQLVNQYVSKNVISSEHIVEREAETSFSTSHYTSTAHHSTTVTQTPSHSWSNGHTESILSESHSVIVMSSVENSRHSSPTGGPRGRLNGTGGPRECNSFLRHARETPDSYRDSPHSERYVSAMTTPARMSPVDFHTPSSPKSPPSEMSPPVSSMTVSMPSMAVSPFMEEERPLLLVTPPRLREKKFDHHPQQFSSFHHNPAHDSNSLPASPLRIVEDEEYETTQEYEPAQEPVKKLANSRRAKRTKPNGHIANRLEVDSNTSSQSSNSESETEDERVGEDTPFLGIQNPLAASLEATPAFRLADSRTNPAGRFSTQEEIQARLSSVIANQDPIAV
Compound,composite z-score [1],composite z-score [2],composite z-score [3],composite z-score [4],composite z-score [5],composite z-score [6],composite z-score [7],z-score [8],composite z-score [9],composite z-score [10],composite z-score [11],z-score [12],z-score [13],z-score [14],composite z-score [15],z-score [16],composite z-score [17],composite z-score [18],composite z-score [19],composite z-score [20]
[N-]=[N+]=NCc1ccccc1C[C@]1(C(=O)N2CCOCC2)N=C(c2ccc(OCCCO)cc2)O[C@H]1c1ccccc1,0.303,0.18,-0.0455,0.686,0.412,0.766,0.542,-3.67 (inactive),0.912,-0.0994,1.46,-0.432 (inactive),-9.19 (active),31.6 (active),2.33,1.33 (inactive),-0.162,1.15,0.673,-0.0509
CC(C)CNC(=O)[C@@]1(C)c2ccccc2C(=O)N(C(C)C)[C@H]1c1ccc(CO)cc1,0.095,-0.456,-0.0803,-0.435,-1.78,0.0276,-0.266,0.0705 (inactive),-0.37,0.0424,-1.32,0.0968 (inactive),0.481 (inactive),0.0297 (inactive),1.16,-0.0935 (inactive),0.44,-0.933,-2.11,0.0744
CCCCCCCCCCC(O)C1C=CC2C(=O)N(c3ccccc3)C(=O)C2N1Nc1ccc([N+](=O)[O-])cc1 (stereo not given),-0.325,0.112,-0.0107,0.461,1.44,1.11,1.05,1.39 (inactive),0.574,-0.199,1.57,0.0819 (inactive),0.23 (inactive),26.7 (active),3.25,-0.734 (inactive),-0.0059,0.186,1.09,-0.0828
COc1ccc([Si](C)(C)[C@H]2[C@H](CC(=O)N(CCO)Cc3ccccc3)O[C@@]3(C(=O)N(Cc4cccc(N5C(=O)c6cccc7cccc5c67)c4)c4ccccc43)[C@@H]2C)cc1,-0.184,0.199,-0.0664,0.202,-0.588,0.824,1.2,-3.13 (inactive),-0.246,-0.236,1.19,-1.64 (inactive),-0.897 (inactive),2.79 (inactive),1.72,1.02 (inactive),-0.0158,0.315,0.228,-0.378
COC(=O)[C@@]1(Cc2ccc(OC)cc2)[C@H]2c3cc(C(=O)N(C)C)n(CCSCCO)c3C[C@H]2CN1C(=O)c1ccccc1,0.172,-0.233,0.164,0.979,1.61,1.47,1.22,-1.35 (inactive),0.547,-0.04,0.359,-0.526 (inactive),0.271 (inactive),-0.251 (inactive),3.53,-0.209 (inactive),0.162,0.281,1.13,0.31
C[N+](C)(C)CCCC[C@@H]1NC(=O)[C@H]2C[C@@H](C(=O)O)[C@@H](c3cccc(OCCO)c3)N2C1=O,2.11,1.85,0.676,0.788,1.01,2.81,1.44,-0.698 (inactive),1.65,1.88,1.54,-1.28 (inactive),-0.362 (inactive),-0.498 (inactive),3.79,0.0136 (inactive),1.5,1.83,1.1,1.06
COCCOC(=O)N1C(=O)[C@@]2(c3cc(C#CCCO)ccc31)[C@H](c1ccc(O)cc1)N1[C@H](c3ccccc3)[C@H](c3ccccc3)OC(=O)[C@H]1[C@@H]2C(=O)N1CCCCCCC1,2.58,1.07,0.2,1.04,1.33,0.853,1.14,-0.73 (inactive),2,0.7,1.54,0.616 (inactive),0.948 (inactive),0.563 (inactive),2.86,-0.16 (inactive),0.947,1.29,0.991,0.335
O=C1O[C@H](c2ccccc2)[C@H](c2ccccc2)N2[C@H]1[C@@H](C(=O)N1CCCCCCC1)[C@]1(C(=O)Nc3ccc(C#CC4=CCCCC4)cc31)[C@H]2c1ccc(O)cc1,3.8,2.87,1.05,1.46,1.84,2.87,1.54,0.805 (inactive),3.41,2.58,1.56,-0.177 (inactive),0.218 (inactive),0.791 (inactive),5.19,1.26 (inactive),1.91,2.3,1.02,1.47
CN(C)CCCC[C@@H]1NC(=O)[C@@H]2C[C@H](C(=O)NCCCCCCN)[C@H](c3ccc(O)cc3)N2C1=O,1.95,0.58,0.15,0.727,0.921,1.39,1.44,-0.0024 (inactive),2.16,0.861,1.18,0.377 (inactive),-2.04 (inactive),0.638 (inactive),2.52,-0.47 (inactive),0.892,0.855,0.526,0.678
CCCCC(=O)N(Cc1ccccc1F)[C@@H]1CC(C(=O)NCCO)=C[C@H](Oc2c(I)cc(CO)cc2OC)[C@H]1O,-0.451,0.686,-0.0462,0.228,1.17,1.47,1.42,-0.84 (inactive),0.442,0.27,1.54,0.41 (inactive),-1.91 (inactive),-1.02 (inactive),1.83,0.772 (inactive),-0.0718,2.04,1.04,0.0209
